PubChem BioAssay (NCATS)
Several values for one entry are separate records, joined by “and”; a condition that tells them apart may be missing. Equal entries are not always repeated. Inconclusive results are not listed. Activity calls are given as the source filed them. Unless noted, the call rests on the fitted dose curve; in most records, active means well fitted curve in the direction sought with a large enough effect; inconclusive means small, poorly fitted or top-dose-only effect, or another doubt; inactive means no such curve, though single readings can be large; an effect the other way counts as inactive or inconclusive.

Key:
[1] = qHTS for differential inhibitors of proliferation of Plasmodium falciparum line 3D7 (AID 1876); further: potency means the concentration at half of the fitted maximal effect
[2] = qHTS for differential inhibitors of proliferation of Plasmodium falciparum line D10 (AID 1877);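 further: parasites grown with compound for 72 h before DNA staining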; further: potency means the concentration at half of the fitted maximal effect
[3] = qHTS for differential inhibitors of proliferation of Plasmodium falciparum line Dd2 (AID 1882); conditions: Potency: Plasmodium falciparum Dd2 proliferation inhibition;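 further: series mostly up to about 29 µM; compound exposure of 72 h on infected erythrocytes; plate controls were DMSO vehicle for no effect and 0.29 µM artemisinin for full effect; nearly all actives have a fitted effect of over 65% in size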
Procedure, shortened: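 SYBR Green I DNA fluorescence read-out, ex 485/em 535 nm. Signals were normalized to 0.29 uM artemisinin and DMSO wells, then corrected using vehicle-only plates flanking each stack. Parasite growth ran 72 h in erythrocytes before lysis.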

[4] = qHTS for differential inhibitors of proliferation of Plasmodium falciparum line HB3 (AID 1886); conditions: Potency: Plasmodium falciparum HB3 proliferation inhibition;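 further: parasites grown with compound for 72 h before SYBR Green readout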; further: potency means the concentration at half of the fitted maximal effect
[5] = target: M-phase phosphoprotein 8 (Homo sapiens) (UniProt Q99549); experiment: qHTS Validation Assay for Inhibitors for MPP8 Chromodomain Interactions with Methylated Histone Tails (AID 488949); further: nearly all actives have a fitted effect of over 55% in size; further: potency means the concentration at half of the fitted maximal effect
Procedure, shortened: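 AlphaScreen read-out: streptavidin donor and nickel chelate acceptor beads (final 10 ug/mL), 30 min in the dark at RT. Complex of 50 nM MPP8 and 50 nM b-H3(1-18)K9me3 peptide had been exposed to compounds for 30 min beforehand.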

[6] = target: Voltage-gated inwardly rectifying potassium channel KCNH2 (Homo sapiens) (UniProt Q12809); experiment: qHTS Assay for Small Molecule Inhibitors of the Human hERG Channel Activity (AID 588834);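 further: top concentration of the series differs between compounds; on the % scale 0 is the no-effect control and ±100 the full control effect; lower thallium flux fluorescence means stronger hERG block; nearly all actives have a fitted effect of over 50% in size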
Procedure, shortened: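 Concentration-response qHTS measuring drop in thallium-sensitive dye signal. U2OS cells carrying BacMam hERG; compound exposure ~10 min, then stimulation buffer and 2 min read at 1 sec intervals.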

[7] = qHTS for differential inhibitors of proliferation of Plasmodium falciparum line 7G8 (AID 1815);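 further: parasite growth measured after three days of incubation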; further: potency means the concentration at half of the fitted maximal effect
[8] = qHTS for differential inhibitors of proliferation of Plasmodium falciparum line GB4 (AID 1816); conditions: Potency: Plasmodium falciparum GB4 proliferation inhibition;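 further: potency means the concentration at half of the fitted maximal effect; parasite growth measured after 72 h incubation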
[9] = Confirmatory qHTS for VERO E6 Cytotoxicity Assay: Counterscreen for SARS-CoV-2 CPE Assay (AID 1508605; calls by dose curve; further: series mostly up to about 20 µM; on the % scale 0 is the no-effect control and ±100 the full control effect; nearly all actives have a fitted effect of over 60% in size)
[10] = MultiTox-Fluor Cytotoxicity Assay - LYMP1-001 - Dead Cells (AID 946); further: potency means the concentration at half of the fitted maximal effect
Procedure, shortened: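 Cytotoxicity as increased dead-cell protease fluorescence (bis-AAF-R110, 485/520 nm), read 60 min after MultiTox-Fluor reagent. Human lymphoblastoid line exposed 16 h; Hill-fitted AC50, with DMSO as 0% and 15 uM tetraoctylammonium bromide as 100%.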

[11] = Cell Viability - LYMP1-002 - Assay at 16 hr (AID 948);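 further: 0% = DMSO alone and full effect = 92 µM tetraoctylammonium bromide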
Procedure, shortened: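 LYMP1-002 human lymphoblastoid cells, 2500/well; 5 hr 37 C; cpd 16 hr 37 C; CellTiter-Glo 30 min RT; luminescence (ATP). Concentration-response, Hill-fit AC50. Pos ctrl tetraoctylammonium bromide.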

[12] = MultiTox-Fluor Cytotoxicity Assay - LYMP1-002 - Dead Cells (AID 960); further: nearly all actives have a fitted effect of over 60% in size; further: potency means the concentration at half of the fitted maximal effect
Procedure, shortened: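 Acute cytotoxicity in a human lymphoblastoid line is scored as rising dead-cell protease signal after 16 hr exposure at 37 C, measured fluorometrically (485/520).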

[13] = Cell Viability - LYMP1-003 - Assay at 24 hr (AID 963);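 further: plate controls were DMSO only for no effect and tetraoctylammonium bromide positive control for full effect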
Procedure, shortened: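 Acute toxicity in LYMP1-003 lymphoblastoid cells: 24 hr compound treatment at 37 C, ATP measured with CellTiter-Glo after 30 min at room temperature. AC50 derived by fitting the Hill equation to qHTS titrations.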

[14] = target: Estrogen receptor (Homo sapiens) (UniProt P03372); experiment: qHTS assay for small molecule antagonists of estrogen receptor alpha signaling (AID 588513; active means well fitted curve in the direction sought with a large enough effect in the signal ratio, with a control signal flat, not every such curve was filed as active; the % refers to the signal ratio; further: on the % scale 0 is the no-effect control and ±100 the full control effect)
Procedure, shortened: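 Beta-lactamase reporter, antagonist mode, HEK 293 GripTite cells; 0.5nM E2 stimulus, 18 h, 37 C; CCF4 dye 2 h RT; fluorescence. IC50 and efficacy from Hill fits, normalized to E2 and DMSO.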

[15] = target: Peroxisome proliferator-activated receptor gamma (Homo sapiens) (UniProt P37231); experiment: qHTS assay for small molecule agonists of peroxisome proliferator-activated receptor gamma signaling (AID 588536; active means well fitted curve in the direction sought with a large enough effect in the signal ratio, with a control signal flat, not every such curve was filed as active; the % refers to the signal ratio;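 further: 0% = DMSO basal wells and 100% = rosiglitazone at 2 µM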)
Procedure, shortened: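 Ratiometric blue/green fluorescence (405 nm excitation; 460 and 530 nm emission) from CCF4-loaded HEK293 reporter cells serves as signal. Exposure to test compounds lasts 16 h at 37 C in medium containing 1% charcoal/dextran-treated serum.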

[16] = target: Vitamin D3 receptor (Homo sapiens) (UniProt P11473); experiment: qHTS assay for small molecule antagonists of vitamin D receptor signaling (AID 588541; calls by dose curve;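 further: receptor activated by calcitriol during compound treatment; series mostly up to about 77 µM; on the % scale 0 is the no-effect control and ±100 the full control effect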)
Procedure, shortened: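 VDR-UAS-bla HEK293T cells (2000/well, 2% charcoal-stripped FBS) were treated with titrated compounds plus 1-alpha,25-dihydroxyvitamin D3 (50 nM or 3 nM final) for 16 h at 37 C. CCF4 beta-lactamase fluorescence was read; Hill fits gave IC50.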

[17] = qHTS assay for small molecule antagonists of retinoid X receptor alpha signaling (AID 588546; active means well fitted inhibition curve with a large enough effect in the signal ratio, with a control signal flat, not every such curve was filed as active; the % refers to the signal ratio; further: potency means the concentration at half of the fitted maximal effect;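 on max response: cells stimulated with 9-cis-retinoic acid as agonist; on the % scale 0 is the no-effect control and ±100 the full control effect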); conditions: HEK293T RXRa-UAS-bla, beta-lactamase ratio, antagonist mode; measured here: W530 green channel, cytotoxicity proxy
Procedure, shortened: (§1)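 Beta-lactamase reporter inhibition, read as CCF4 fluorescence ratio (ex 405, em 460/530 nm) after 2 h at RT. HEK293T UAS-bla cells, 2500/well, were stimulated with 9-cis-RA at 500 or 100 nM final alongside test compound for 18 h at 37 C.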

[18] = target: Retinoic acid receptor RXR-alpha (Homo sapiens) (UniProt P19793); experiment: as above; conditions: HEK293T RXRa-UAS-bla, beta-lactamase ratio, antagonist mode
Procedure, shortened: as §1

[19] = target: Thyroid hormone receptor beta (Homo sapiens) (UniProt P10828); experiment: qHTS assay for small molecule antagonists of thyroid hormone receptor beta signaling (AID 588547; active means well fitted inhibition curve with a large enough effect in the signal ratio, with a control signal flat, not every such curve was filed as active; the % refers to the signal ratio;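 further: cells stimulated with 0.4 nM T3 agonist during compound exposure; series mostly up to about 77 µM; on the % scale 0 is the no-effect control and ±100 the full control effect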); conditions: TR-UAS-bla HEK293, beta-lactamase ratio, antagonist mode, 18 h
Procedure, shortened: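 TR-UAS-bla GripTite HEK293 cells in 2% charcoal/dextran FBS medium were preincubated 4 h at 37 C, given compound (0.59 nM to 92 uM) plus 0.4 nM T3 (final) for 18 h, then CCF4 for 2 h at RT; Hill fit gave IC50.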

[20] = qHTS assay for small molecule disruptors of the mitochondrial membrane potential - 1 hr assay (AID 651754; calls by dose curve; further: nearly all actives have a fitted effect of over 35% in size; further: potency means the concentration at half of the fitted maximal effect)
Procedure, shortened: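 Steps: seed HepG2 cells and let attach overnight; pin-transfer compound or vehicle; incubate 1 hr at 37C; add Mito-MPS dye for 30 min; read two-channel fluorescence for monomer and aggregate forms.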

Peroxisome proliferator-activated receptor gamma (Homo sapiens), sequence (P37231 whole entry, looked up): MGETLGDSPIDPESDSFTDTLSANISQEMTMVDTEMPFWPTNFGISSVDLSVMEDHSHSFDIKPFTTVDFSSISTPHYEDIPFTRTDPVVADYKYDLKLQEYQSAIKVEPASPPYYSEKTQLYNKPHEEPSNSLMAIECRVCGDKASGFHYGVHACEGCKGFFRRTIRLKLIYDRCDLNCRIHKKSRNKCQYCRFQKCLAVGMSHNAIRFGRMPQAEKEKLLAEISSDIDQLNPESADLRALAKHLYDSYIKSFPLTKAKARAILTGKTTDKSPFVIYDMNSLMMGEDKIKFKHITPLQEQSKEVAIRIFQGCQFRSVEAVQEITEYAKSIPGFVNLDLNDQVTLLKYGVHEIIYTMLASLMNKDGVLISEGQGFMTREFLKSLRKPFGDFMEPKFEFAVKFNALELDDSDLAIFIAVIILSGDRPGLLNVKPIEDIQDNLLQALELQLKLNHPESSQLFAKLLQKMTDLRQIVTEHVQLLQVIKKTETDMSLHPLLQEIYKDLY
Thyroid hormone receptor beta (Homo sapiens), sequence (P10828 whole entry, looked up): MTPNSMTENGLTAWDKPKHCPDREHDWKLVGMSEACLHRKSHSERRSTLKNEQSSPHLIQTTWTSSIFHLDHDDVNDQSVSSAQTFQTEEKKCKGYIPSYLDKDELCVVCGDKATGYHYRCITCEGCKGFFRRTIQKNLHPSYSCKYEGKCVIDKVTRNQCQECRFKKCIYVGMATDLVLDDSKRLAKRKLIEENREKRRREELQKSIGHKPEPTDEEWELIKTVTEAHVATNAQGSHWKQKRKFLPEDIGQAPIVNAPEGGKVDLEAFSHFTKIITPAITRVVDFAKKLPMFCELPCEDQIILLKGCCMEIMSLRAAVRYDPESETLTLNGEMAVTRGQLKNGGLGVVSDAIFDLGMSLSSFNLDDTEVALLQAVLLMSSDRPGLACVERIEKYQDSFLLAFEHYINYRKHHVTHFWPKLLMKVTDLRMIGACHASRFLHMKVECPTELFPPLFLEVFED
M-phase phosphoprotein 8 (Homo sapiens), sequence (Q99549 whole entry, looked up): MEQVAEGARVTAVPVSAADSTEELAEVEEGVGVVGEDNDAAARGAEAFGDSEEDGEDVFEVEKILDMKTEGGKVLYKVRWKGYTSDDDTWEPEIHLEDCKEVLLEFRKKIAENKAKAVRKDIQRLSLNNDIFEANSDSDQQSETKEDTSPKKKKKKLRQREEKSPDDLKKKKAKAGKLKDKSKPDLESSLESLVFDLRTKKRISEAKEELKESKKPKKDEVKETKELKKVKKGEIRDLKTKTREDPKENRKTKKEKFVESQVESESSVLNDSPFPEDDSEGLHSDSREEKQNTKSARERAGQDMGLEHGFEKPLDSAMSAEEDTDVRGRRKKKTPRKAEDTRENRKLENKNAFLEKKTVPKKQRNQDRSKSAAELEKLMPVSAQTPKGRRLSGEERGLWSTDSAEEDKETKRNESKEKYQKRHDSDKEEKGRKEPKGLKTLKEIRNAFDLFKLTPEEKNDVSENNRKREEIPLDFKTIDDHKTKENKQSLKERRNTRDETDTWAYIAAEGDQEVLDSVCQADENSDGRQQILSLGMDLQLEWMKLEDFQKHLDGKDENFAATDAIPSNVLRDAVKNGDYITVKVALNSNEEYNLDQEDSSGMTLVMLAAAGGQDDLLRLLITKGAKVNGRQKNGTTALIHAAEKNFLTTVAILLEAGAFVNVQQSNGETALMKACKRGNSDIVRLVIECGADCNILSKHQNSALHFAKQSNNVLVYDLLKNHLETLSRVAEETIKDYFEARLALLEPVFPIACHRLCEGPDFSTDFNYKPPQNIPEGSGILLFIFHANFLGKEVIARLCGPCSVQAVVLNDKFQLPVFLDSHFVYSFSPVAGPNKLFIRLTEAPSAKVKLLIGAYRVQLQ
Retinoic acid receptor RXR-alpha (Homo sapiens), sequence (P19793 whole entry, looked up): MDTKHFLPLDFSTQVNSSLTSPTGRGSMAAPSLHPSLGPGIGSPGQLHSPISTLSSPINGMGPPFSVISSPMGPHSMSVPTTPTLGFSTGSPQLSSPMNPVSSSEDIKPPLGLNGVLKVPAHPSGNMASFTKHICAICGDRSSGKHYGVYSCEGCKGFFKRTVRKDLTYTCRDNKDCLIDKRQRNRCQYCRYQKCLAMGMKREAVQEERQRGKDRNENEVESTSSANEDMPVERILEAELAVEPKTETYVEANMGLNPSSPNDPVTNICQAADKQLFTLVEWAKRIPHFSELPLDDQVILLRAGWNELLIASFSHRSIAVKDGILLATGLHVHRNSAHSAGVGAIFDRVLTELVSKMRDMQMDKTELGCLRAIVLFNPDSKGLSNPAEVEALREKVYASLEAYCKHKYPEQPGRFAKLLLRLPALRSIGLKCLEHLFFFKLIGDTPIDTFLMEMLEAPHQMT
Vitamin D3 receptor (Homo sapiens), sequence (P11473 whole entry, looked up): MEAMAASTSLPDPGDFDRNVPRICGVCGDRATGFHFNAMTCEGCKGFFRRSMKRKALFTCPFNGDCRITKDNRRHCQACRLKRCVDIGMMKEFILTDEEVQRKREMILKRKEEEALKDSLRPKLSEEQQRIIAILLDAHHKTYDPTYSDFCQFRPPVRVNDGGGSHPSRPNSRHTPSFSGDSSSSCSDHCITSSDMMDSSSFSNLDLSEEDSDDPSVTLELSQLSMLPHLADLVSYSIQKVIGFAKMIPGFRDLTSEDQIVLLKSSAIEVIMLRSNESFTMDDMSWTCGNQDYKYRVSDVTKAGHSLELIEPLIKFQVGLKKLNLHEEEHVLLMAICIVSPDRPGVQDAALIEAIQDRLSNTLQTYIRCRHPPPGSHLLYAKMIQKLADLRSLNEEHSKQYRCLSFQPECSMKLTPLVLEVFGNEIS
Estrogen receptor (Homo sapiens), sequence (P03372 whole entry, looked up): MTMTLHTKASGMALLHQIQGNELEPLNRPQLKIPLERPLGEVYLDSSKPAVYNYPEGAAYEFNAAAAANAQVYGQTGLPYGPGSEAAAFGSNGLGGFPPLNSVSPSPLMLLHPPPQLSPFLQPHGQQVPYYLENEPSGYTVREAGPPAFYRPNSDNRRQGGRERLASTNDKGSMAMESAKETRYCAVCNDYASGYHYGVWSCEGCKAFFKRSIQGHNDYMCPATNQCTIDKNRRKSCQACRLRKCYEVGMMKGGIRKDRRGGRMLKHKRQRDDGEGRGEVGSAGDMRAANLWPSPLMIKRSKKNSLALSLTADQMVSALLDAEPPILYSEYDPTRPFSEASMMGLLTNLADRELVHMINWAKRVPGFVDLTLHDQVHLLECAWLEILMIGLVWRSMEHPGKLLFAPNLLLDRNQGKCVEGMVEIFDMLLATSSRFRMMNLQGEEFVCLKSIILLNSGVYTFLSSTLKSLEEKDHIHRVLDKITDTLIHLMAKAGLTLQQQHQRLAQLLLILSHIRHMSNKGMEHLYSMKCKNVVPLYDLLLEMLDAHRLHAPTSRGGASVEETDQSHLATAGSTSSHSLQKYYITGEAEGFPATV
Voltage-gated inwardly rectifying potassium channel KCNH2 (Homo sapiens), sequence (Q12809 whole entry, looked up): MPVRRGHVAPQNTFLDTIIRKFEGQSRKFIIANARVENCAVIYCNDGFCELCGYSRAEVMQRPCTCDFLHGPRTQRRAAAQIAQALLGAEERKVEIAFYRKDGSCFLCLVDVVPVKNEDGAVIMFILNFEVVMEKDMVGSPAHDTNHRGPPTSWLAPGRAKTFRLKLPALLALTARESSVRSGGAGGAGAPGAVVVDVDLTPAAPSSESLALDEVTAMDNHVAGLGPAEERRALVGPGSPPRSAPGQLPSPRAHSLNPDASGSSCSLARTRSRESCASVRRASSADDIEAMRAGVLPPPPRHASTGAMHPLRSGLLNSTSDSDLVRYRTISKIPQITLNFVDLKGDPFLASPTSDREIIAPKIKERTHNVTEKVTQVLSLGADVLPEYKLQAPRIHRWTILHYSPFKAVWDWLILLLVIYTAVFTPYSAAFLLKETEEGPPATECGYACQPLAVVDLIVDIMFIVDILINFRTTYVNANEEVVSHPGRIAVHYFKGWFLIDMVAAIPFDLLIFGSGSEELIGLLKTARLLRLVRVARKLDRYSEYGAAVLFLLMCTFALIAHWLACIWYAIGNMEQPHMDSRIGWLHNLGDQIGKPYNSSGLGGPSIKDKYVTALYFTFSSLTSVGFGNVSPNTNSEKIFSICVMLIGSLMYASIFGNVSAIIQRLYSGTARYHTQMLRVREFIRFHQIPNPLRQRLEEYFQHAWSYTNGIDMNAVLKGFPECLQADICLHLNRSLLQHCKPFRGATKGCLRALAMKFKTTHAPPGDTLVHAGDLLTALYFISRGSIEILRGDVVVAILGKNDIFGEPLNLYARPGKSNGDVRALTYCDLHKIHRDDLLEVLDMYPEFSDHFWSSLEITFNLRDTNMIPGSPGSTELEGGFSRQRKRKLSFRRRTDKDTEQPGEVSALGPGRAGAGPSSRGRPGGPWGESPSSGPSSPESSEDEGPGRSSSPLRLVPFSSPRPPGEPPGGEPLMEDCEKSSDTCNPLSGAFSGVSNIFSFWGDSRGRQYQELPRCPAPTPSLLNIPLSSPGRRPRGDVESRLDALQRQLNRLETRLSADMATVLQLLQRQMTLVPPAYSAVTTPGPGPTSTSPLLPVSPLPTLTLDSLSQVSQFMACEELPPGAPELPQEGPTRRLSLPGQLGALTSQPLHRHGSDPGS

CC(=O)OCC1=C(C(=O)[O-])N2C(=O)[C@@H](NC(=O)CCC[C@@H](N)C(=O)[O-])[C@H]2SC1.[Zn+2]
inactive: Potency [1] | Potency [2] | Potency [3] | Potency [4] | Potency [6]
active: Potency [5] 44.7 µM

CN1C2CCC1CC(OC(=O)C(CO)c1ccccc1)C2 (stereo not given)
inactive: Potency [7] | Potency [3]
active: Potency [8] 8.91 µM

Cc1cc(O)c2c(c1)O[C@@]1(C)CC[C@H]3C(C)(C)CCCC34CO[C@@H]2[C@H]41 (stereo not given in full)
inactive: Potency [9]

Cc1ccccc1O
-8.36% and -9.93%: max response [17]
inactive: Potency [10] | outcome [11] | Potency [12] | outcome [13] | Potency [14] | outcome [15] | outcome [16] | max response [18] -5.98% and 4.44% | activity change % (negative = inhibition) [19] -12.9% and -0.275% | Potency [6] | Potency [20]

CN(C)CCCN1c2ccccc2CCc2ccccc21
inactive: Potency [9]

CC(C)COC(=O)OCN1C(=O)CN(CCN2CC(=O)N(COC(=O)OCC(C)C)C(=O)C2)CC1=O
inactive: Potency [5]

CC(=O)[C@H]1CC[C@H]2[C@@H]3CCC4=CC(=O)CC[C@]4(C)[C@H]3CC[C@]12C
inactive: outcome [11] | outcome [13] | Potency [14] | outcome [15] | outcome [16] | activity change % (negative = inhibition) [19] -26.1%
1.42%: max response [17]
active: Potency [10] 50.1 µM | Potency [12] 10 µM | Potency [7] 8.91 µM | Potency [8] 12.6 µM | Potency [1] 11.2 µM | Potency [2] 12.6 µM | Potency [4] 8.91 µM | Potency [18] 35.5 µM | Potency [20] 11.9 µM
